# Compound activity deposited in PubChem by National Center for Advancing Translational Sciences (NCATS).
# D2 PAM-1: positive allosteric modulators of human D2 dopamine receptor; potentiation, % (no concentration beside the values); P14416; DiscoveRx D2 beta-arrestin cells, luminescence, 90 min; 100% = 57 uM dopamine signal; 360,000 tested, 0.23% active; in the data active = potentiation above about 50%; inconclusive = mostly about 30% to 49%
#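 D2 cells co-treated with compound plus 50 nM dopamine (EC20) for 90 min at 37 deg C to detect potentiation. Beta-arrestin recruitment was read as enzyme-fragment luminescence after 1 h at ambient temperature. Full response was set by 57 uM dopamine.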
# D2 ag-1: agonists of human D2 dopamine receptor. P14416. activation, % at 2 µM. AID 485358. HEK293 T-REx D2 cells, calcium flux agonist mode. 340,000 tested, 0.53% active;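 active = activation over 3 SD above normal in the single-dose calcium agonist read, cut at about 30% in these data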; note: 0% is about no effect
#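 Agonism is scored from calcium flux in a force-coupled, inducible HEK293 cell line expressing D2, read kinetically for 180 s after compound addition against dopamine controls.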
# D2 PAM-2: positive allosteric modulators of human D2 dopamine receptor; HEK293 T-REx D2, calcium flux, EC20 dopamine potentiation; P14416; 340,000 tested, 0.34% active; potentiation, % at 10 µM;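 active = potentiation over 3 SD above the plate norm, cut at about 30% in these data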; note: 0% is about no effect
#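 Calcium flux readout, no-wash dye, 1 read/s. Inducible HEK293 Trex D2 line, overnight 30 C. Compound alone 180 s (agonist flags), then EC20 dopamine, another 180 s to score potentiation.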
# D2 antag: antagonists of human D2 dopamine receptor; 340,000 tested, 2% active; HEK293 TREx D2 cells, calcium flux, dopamine EC80; inhibition, % at 10 µM; P14416; AID 485344; in the data active = inhibition above about 30%; inactive = below that, where a call was filed; note: 0% is about no effect
#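 Antagonism is scored as inhibition of an EC80 dopamine-evoked calcium signal in a force-coupled, tetracycline-inducible HEK293 T-REx D2 line, with compound present 180 s before agonist.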
# D2 ag-2: human D2 receptor agonism in beta-arrestin assay; activation, % (concentration not given with the values); 360,000 tested, 0.084% active; DiscoveRx PathHunter D2 beta-arrestin, luminescence, 90 min; 100% = 57 uM dopamine signal; P14416; in the data active = activation above about 40%; inconclusive = between about 15% and that limit
#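 DiscoveRx PathHunter D2 beta-arrestin cells (2,100/well) attached overnight, then compound-stimulated 90 min at 37 C in HBSS/10 mM HEPES/0.1% Tween-20 buffer; beta-galactosidase complementation read by luminescence after 1 h at ambient temperature. Dopamine 57 uM final (EC100) as control.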
# D3 arrestin ag: confirmation of human D3 dopamine receptor agonists, beta-arrestin; Potency, µM (doses to about 76.9 µM), for inactives: at the highest dose activation, usual class: activators; shares compounds with D2 ag-1; AID 720506; 2,300 tested, 4% active; DiscoveRx D3 beta-arrestin cells, luminescence, 90 min;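 note: potency is the fitted concentration of half-maximal effect; 100% = dopamine control response; nearly all actives have a fitted effect of over 70% in size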
# Target sequence (P35462 whole entry, looked up): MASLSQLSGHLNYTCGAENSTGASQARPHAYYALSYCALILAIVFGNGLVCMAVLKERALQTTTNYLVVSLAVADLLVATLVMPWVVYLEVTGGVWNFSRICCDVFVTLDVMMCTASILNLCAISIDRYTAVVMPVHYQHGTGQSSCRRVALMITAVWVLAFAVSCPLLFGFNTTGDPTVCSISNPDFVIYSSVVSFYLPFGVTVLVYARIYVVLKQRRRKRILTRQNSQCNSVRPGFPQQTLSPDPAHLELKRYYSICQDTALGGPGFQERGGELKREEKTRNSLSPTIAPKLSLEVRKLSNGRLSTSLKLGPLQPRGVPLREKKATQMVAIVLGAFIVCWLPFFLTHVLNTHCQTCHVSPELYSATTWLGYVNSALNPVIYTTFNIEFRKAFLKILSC
# D2 ag-3: D2 receptor agonism, beta-arrestin counterscreen; 2,300 tested, 5.9% active; AID 720507; DiscoveRx PathHunter D2 beta-arrestin, luminescence, 90 min; response scale: percent relative to full dopamine signal; shares compounds with D2 ag-1; Potency, µM (titrated, usually from 76.9 µM), for the others: at the highest dose activation, most hits filed as activators; note: potency is the fitted concentration of half-maximal effect; % of control where 0% means no effect; nearly all actives have a fitted effect of over 70% in size
# Active calls of the source: *; ? = inconclusive; / = no result shown. Sampled rows, rich in hits. Any-hit rate of the full collection: about 2.4%. Unless noted, calls come from the whole dose curve; as a rule, active = well fitted activation curve with a large enough effect; inconclusive = small, poorly fitted or top-dose-only effect; inactive = flat fitted curve, though single readings scatter.
SMILES,D2 PAM-1,D2 ag-1,D2 PAM-2,D2 antag,D2 ag-2,D3 arrestin ag,D2 ag-3
CCOC(=O)c1ccc(NC(=O)C2CCCN(c3ncnc4onc(-c5ccc(F)cc5)c34)C2)cc1 (stereo not drawn),/,1.1,-5.4,/,/,/,/
O=C1C2CCCN2C(=O)N1CCCCN1CCN(c2ccccc2)CC1 (stereo not drawn),3.5,85.7*,-32.3,61.9*,?,?,?
CCOC(=O)Cc1ccc(NC(=O)Nc2nnc(N3CCCCC3C)s2)cc1 (stereo not drawn),/,/,4.8,/,/,/,/
COc1cc(CN2CCN(c3ccccc3F)CC2)c([N+](=O)[O-])cc1OC,-4.3,36.5*,-12.9,11.0,-0.1,?,27.3%
C=CCc1cc(Cl)ccc1OCCNCCN1CCOCC1,-10.4,-0.3,-23.9,-30.8,-1.5,/,/
Cn1c(=O)[nH]c(=O)c2c1nc(N1CCN(CCO)CC1)n2Cc1ccccc1Cl,-0.8,-0.8,-3.1,30.0*,-4.9,-13.0%,-7.2%
CC(=O)c1ccc(NC(=O)CN2CCN(c3ncccn3)CC2)cc1,21.2,74.3*,-23.3,77.4*,46.6*,?,?
COc1ccc(/C(O)=C2/C(=O)C(=O)N(c3ccccn3)C2c2ccc(OC)c(OC)c2)cc1 (stereo not drawn),-6.1,0.0,-0.6,2.7,-5.6,/,/
O=C(O)C1CC=CCC1C(=O)Nc1ccc(N2CCN(Cc3ccccc3)CC2)cc1 (stereo not drawn),-13.7,63.7*,-20.5,-13.1,0.6,1.1%,1.1%
CN(C)Cc1c(C(=O)Nc2ccccc2)[nH]c2ccccc12,-27.9,-0.4,-26.8,45.0*,-1.0,-11.1%,-2.3%
CC(=O)c1ccc2noc(-c3ccc(Cl)cc3)c2c1,?,-0.6,-2.6,-15.7,?,/,/
COc1cccc(CNC(=O)c2ccc(S(=O)(=O)N3CCCCC3)cc2)c1,-2.5,/,/,/,1.9,/,/
O=C(NCCNS(=O)(=O)c1ccccc1)c1ccc([N+](=O)[O-])cc1,0.8,57.5*,-22.4,28.1,-1.4,0.4%,3.1%
CCOc1ccccc1-n1nnnc1SCC(=O)NC(=O)Cc1ccccc1,-20.4,-1.0,-13.7,-11.8,-6.2,-3.1%,-1.3%
CNC(=O)c1ccc(Nc2nnc(-c3ccc(C)c(S(=O)(=O)N4CCOCC4)c3)c3ccccc23)cc1,/,0.3,-2.4,/,/,/,/
COCCCn1c(SCC(=O)NC2CCS(=O)(=O)C2)nnc1-c1ccc(Cl)cc1 (stereo not drawn),-0.9,0.1,3.8,-5.7,-3.7,-3.4%,-1.6%
O=C(Nc1cccc(C(F)(F)F)c1)C(=O)N1CCCCC1,-9.6,0.0,4.4,3.5,-4.7,/,/
Cc1ccc(Nc2nc(N)nc(CN3CCN(c4ccccc4)CC3)n2)cc1Cl,101.9*,/,/,/,?,21.4%,20µM*
O=C(NCCCN1CCN(c2ccccc2)CC1)Nc1ccccc1C(F)(F)F,-8.3,78.1*,-19.6,74.6*,?,?,20.8%
CCN(CC)CCNC(=O)Nc1ccc2c(c1)N(Cc1ccccc1)C(=O)c1ccccc1S2,/,-1.1,-7.1,/,/,/,/
COc1cc(OC)c(OC)cc1CCC(C)NCCC(c1ccccc1)c1ccccc1 (stereo not drawn),-39.2,50.0*,-17.6,49.2*,13.6,2.6%,?
O=C(NCC1CCCN1S(=O)(=O)c1cccs1)c1ccc([N+](=O)[O-])cc1 (stereo not drawn),2.5,1.1,-7.8,-7.5,1.2,/,/
O=C(Nc1cnc(N2CCN(c3ccccc3)CC2)c(C(=O)O)c1)c1cccs1,/,0.3,9.8,/,/,/,/
COCCN(CC(=O)Nc1cccc(C)c1C)C(=O)c1ccc2c(c1)OCO2,-6.8,-1.3,-0.8,-7.9,-4.2,/,/
COc1ccccc1C(=O)Nc1nc2ccccc2[nH]1,-6.7,-0.4,2.7,-8.7,-3.9,/,/
SMILES,D2 PAM-1,D2 ag-1,D2 PAM-2,D2 antag,D2 ag-2,D3 arrestin ag,D2 ag-3
COc1ccc(/C=C/C(=O)Nc2ccccc2C(F)(F)F)cc1,-10.3,-1.3,4.4,4.8,-0.5,/,/
CCOc1ccc(OCCN(C)Cc2ccccc2)cc1,-24.4,0.6,-5.2,10.0,-0.1,/,/
NC(N)=NC(N)=Nc1cccc2ccccc12,-3.0,0.7,3.3,3.5,6.2,/,/
CCS(=O)(=O)c1nc(S(=O)(=O)c2ccc(Cl)cc2)c(NCc2ccccc2Cl)s1,/,0.1,9.9,/,/,/,/
Cn1c(=O)c2c(nc(N3CCCCC3)n2C)n(C)c1=O,4.4,-1.3,30.1*,-9.7,1.1,/,/
Cc1cc(N/N=C/c2ccccc2[N+](=O)[O-])nc(-n2nc(C)cc2C)n1,-0.4,34.2*,-14.9,-10.4,-6.2,-6.3%,-3.4%
COc1ccccc1C(=O)NC1(C(F)(F)F)C(=O)Nc2c1c(=O)[nH]c(=O)n2-c1ccccc1 (stereo not drawn),/,0.0,-13.1,/,/,/,/
CC(C)NC[C@@H](O)c1ccc(O)c(O)c1,23.4,15.9,-2.4,-19.4,3.0,?,24.5%
O=C(c1ccco1)N1CCN(Cc2nc(-c3cccs3)no2)CC1,14.9,4.3,-11.0,-2.8,8.2,6.3%,12.5%
O=C(COc1ccccc1Cl)NCC1(N2CCOCC2)CCCCC1,/,1.2,-19.8,/,/,/,/
COC(=O)C1CCN(CCCOc2ccc(CN3CCN(c4ccc([N+](=O)[O-])cc4)CC3)cc2)CC1,29.9,69.3*,-15.1,84.1*,45.4*,?,?
CC(=O)Nc1ccc(/C=N/NC(=O)CCN2CCN(c3ccccc3)CC2)cc1,2.8,78.6*,-19.6,51.4*,9.3,?,27.4%
COC(=O)c1ccc(OCC(O)CN2CCN(C(=O)c3ccco3)CC2)c(OC)c1 (stereo not drawn),14.0,63.7*,-30.6,25.9,13.4,-7.9%,?
N/C(=N\OC(=O)c1ccc([N+](=O)[O-])cc1)c1cccnc1,28.6,-0.3,4.7,-2.6,8.9,/,/
CCCc1c(C(=O)N/N=C(\C)c2ccccn2)nnn1-c1nonc1N,-9.1,/,/,/,-2.3,/,/
CCc1ccccc1NS(=O)(=O)c1ccc2c(c1)OCC(C(=O)N1CCCC1)O2 (stereo not drawn),/,-1.3,/,/,/,/,/
CCn1nc(C(=O)N2CCN(Cc3ccc4c(c3)OCO4)CC2)c2ccccc2c1=O,-9.9,50.1*,-23.7,16.3,-2.2,-9.5%,3.3%
CN(C)CC/C=C1/c2ccccc2CS(=O)(=O)c2ccccc21,-2.7,/,/,/,2.9,/,/
Cn1c(=O)c2[nH]c(-c3ccccc3Cl)c(O)c2n(C)c1=O,25.1,/,/,/,3.8,/,/
COc1ccc(C)cc1NC(=O)CCN1CCN(c2ccccc2)CC1,-12.6,78.9*,-24.8,81.7*,?,?,?
COc1ccc(OC)c(CNc2ccc([N+](=O)[O-])cc2C)c1,-1.3,57.0*,-25.6,8.5,-1.3,-11.7%,3.1%
